Compound activity from PubChem BioAssay.
Compounds with a hit are over-represented: about 4% of the library has one in this group of screens.
D1 antagonist – antagonists of human D1 dopamine receptor. activity change, negative = inhibition, % at 10 µM. 360,000 tested, 3.2% active. HEK293 TREx D1 cells, calcium flux, dopamine EC80; hits give low values. P21728; in the data active = activity change below about -30%; note: % is set by controls: 0 for no effect and ±100 for the full control effect
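After overnight tetracycline induction at 30 C, force-coupled D1 HEK293 cells took up a no-wash calcium dye at room temperature. Compounds were added and monitored 180 s, and the response to EC80 dopamine was then recorded.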
D1 potentiator – potentiators of human D1 dopamine receptor; AID 504651; potentiation, % at 10 µM; 360,000 tested, 0.036% active; HEK293 TREx D1 cells, calcium flux, dopamine EC20 potentiation; P21728; in the data active = potentiation above about 30%; note: 0% is about no effect
TRHR enhancer – TRH receptor (human) allosteric enhancement; P34981; TRHR cells, fluo-8 calcium fluorescence, EC20 TRH enhancement; enhancement, % at 2 µM; 360,000 tested, 0.66% active; in the data active = enhancement above about 30%; note: 0% is about no effect
Target sequence (P34981 whole entry, looked up): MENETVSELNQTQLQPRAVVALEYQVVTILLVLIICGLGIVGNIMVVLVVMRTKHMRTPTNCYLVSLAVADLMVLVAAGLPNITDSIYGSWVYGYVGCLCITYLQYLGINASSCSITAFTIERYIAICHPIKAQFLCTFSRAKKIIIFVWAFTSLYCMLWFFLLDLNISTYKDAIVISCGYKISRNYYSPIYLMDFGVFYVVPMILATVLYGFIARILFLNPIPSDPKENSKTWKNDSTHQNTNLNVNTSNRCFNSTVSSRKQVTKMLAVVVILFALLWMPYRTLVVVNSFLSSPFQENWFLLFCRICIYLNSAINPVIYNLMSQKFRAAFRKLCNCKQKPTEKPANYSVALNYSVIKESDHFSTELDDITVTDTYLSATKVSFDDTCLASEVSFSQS
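TRHR-expressing cells loaded with fluo-8 calcium dye were read kinetically (ex 480/em 530) during compound addition, then stimulated with an EC20 of TRH (10 nM final). Enhancement of the Gq-mediated intracellular calcium response was scored.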
TRHR ag – agonists of human TRH receptor; activation, % at 2 µM; P34981; TRHR cells, calcium flux fluo-8, FDSS agonist mode; 360,000 tested, 0.18% active; AID 493084; note: 0% is about no effect
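TRHR-expressing cells loaded with fluo-8 calcium dye; 23 nL library compound pin-transferred, kinetic FDSS fluorescence (Ex 480/Em 530) recorded about 180 s for agonist-induced calcium release, before a 10 nM TRH EC20 addition for potentiator mode.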
Glioma ERSR ind – ER stress response induction in glioma. U87-MG GRP78 promoter luciferase reporter, 16 h. Potency, µM, inactives show at the top dose activation, most hits filed as activators. 420,000 tested, 0.02% active. AID 602332; active = well fitted activation curve with a large enough effect; note: potency is the fitted concentration of half-maximal effect; series mostly up to about 76 µM; % of control where 0% means no effect; nearly all actives have a fitted effect of over 35% in size
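ERSR induction read as luciferase luminescence (Bright-Glo, 10 min at room temperature) in stably transfected human U87-MG glioma cells exposed to compounds for 16 h, using GRP78 as sensor.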
D1 ag – human D1 receptor agonism; 360,000 tested, 1% active; activation, % at 2 µM; P21728; HEK293 T-REx D1 cells, calcium flux, agonist mode; AID 504660; note: 0% is about no effect
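Tetracycline-induced HEK293 TREx D1 cells, force-coupled to calcium signalling, were dye-loaded with a no-wash calcium kit. Compound was pin-added after a 10 s baseline. Fluorescence was read kinetically at 1 cycle/s for 180 s, with calcium rises flagged as agonism.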
Active calls of the source: *; / = not tested or not shown. Cut-off read from the data, not from the text of the source, unless noted: active = activation above about 30%; inactive = the rest.

SMILES	D1 antagonist	D1 potentiator	TRHR enhancer	TRHR ag	Glioma ERSR ind	D1 ag
CC1CCN(S(=O)(=O)c2cc(C(=O)Nc3ccc(Br)cc3F)n(C)c2)CC1	-35*	-3	0	0	-3%	8
Cc1cccnc1-c1cccc2c1OC(CNC(=O)Cc1c(C)noc1C)C2 (stereo unspecified)	/	/	/	/	-5%	/
COc1ccc2[nH]cc(S(=O)(=O)c3ccc(F)cc3)c(=O)c2c1	18	/	1	0	-3%	4
CCOC(=O)c1ccccc1OC(=O)CS(=O)c1ccccc1[N+](=O)[O-] (stereo unspecified)	-32*	-1	-1	-1	-2%	0
O=C(CSc1ccc(-c2ccc(Cl)cc2)nn1)N1CCCc2ccccc21	-34*	-6	-6	2	-3%	6
COc1cc(S(=O)(=O)N2CCCN(C)CC2)ccc1NC(C)=O	-15	-5	30*	0	-7%	3
Cc1ccc(CN2COc3ccc4c(-c5ccccc5)cc(=O)oc4c3C2)cc1	-17	-2	55*	1	-5%	11
O=C(CC1CCCC1)Nc1cccc(Br)c1	-38*	-7	-4	0	3%	3
Cc1ccnn1CC(=O)N/N=C/c1ccc2c(c1)OCO2	-47*	-4	1	-1	1%	3
O=C(N/N=C/c1ccc(N2CCOCC2)cc1)c1ccc(O)cc1	-55*	-5	7	1	4%	2
COc1cc(C2NC(=S)NC(c3ccccc3)=C2C(C)=O)cc(Cl)c1OCC(=O)O (stereo unspecified)	-10	-4	6	-1	-3%	1
CCOC(=O)C(CC)n1cnc2c(cnn2-c2ccc(Cl)cc2)c1=O (stereo unspecified)	-32*	-3	-3	0	0%	10
Cc1ccc(C(=O)Nc2c(-c3ccccc3)nc3ccccn23)cc1	16	1	-9	0	2%	0
CCN1C(=O)[C@H]2[C@H]3[C@H](O)[C@H](O)C/C(=N/OC[C@@H](C)[C@H](OCc4ccccc4)C(C)C)[C@@H]3CC[C@@H]2C1=O	/	/	/	/	-3%	/
CO[C@]12C[C@@H](COC(=O)c3cncc(Br)c3)CN(C)[C@@H]1Cc1cn(C)c3cccc2c13	/	/	/	/	-5%	/
O=C(Nc1ccccc1)c1sc(N2CCOCC2)nc1-c1ccccc1	-1	-7	-5	0	-1%	2
CC(C)COC(=O)C(N)C(C(=O)OCC(C)C)c1ccccc1 (stereo unspecified)	-35*	-5	-1	0	-1%	2
CCOC(=O)Cn1cccc1-c1nc(-c2ccc(OC)cc2)c(-c2ccc(OC)cc2)s1	/	/	/	/	-2%	/
O=C(COC(=O)c1ccc(S(=O)(=O)N2CCCCC2)cc1)Nc1ccccc1	11	/	8	1	-3%	34*
COc1ccc(CNC(=O)c2cnn(-c3nccc(-c4ccco4)n3)c2C)cc1OC	/	/	/	/	3%	/
Cc1ccccc1Nc1nc(N)nc(COC(=O)c2ccc(O)cc2)n1	-43*	-10	5	2	10%	17
COc1ccccc1C(=O)n1nc(-c2ccco2)nc1SC	-34*	-11	-3	0	-1%	2
CCCN1CCC(=O)N(C(CSc2ccc(Br)cc2)CC(C)C)CC1 (stereo unspecified)	/	/	/	/	-4%	/
O=[N+]([O-])c1ccc(N2CCN(C(=S)Nc3ccc(F)cc3)CC2)cc1	-34*	-5	5	1	4%	8
CC1Oc2ccccc2C=C1/C=N/NC(=O)c1ccccc1O (stereo unspecified)	-40*	-1	3	0	4%	17
SMILES	D1 antagonist	D1 potentiator	TRHR enhancer	TRHR ag	Glioma ERSR ind	D1 ag
COc1ccc(C)c2sc(N(CCCN(C)C)C(=O)c3ccc4c(c3)OCCO4)nc12	-21	-13	-2	0	-3%	66*
CCCCN1CC[C@H]2C=CC[C@@H](C(=O)NCc3cccnc3)[C@H]2C1=O	/	/	/	/	-2%	/
Cc1nc([N+](=O)[O-])cn1CC(O)c1ccc2c(c1)OCCO2 (stereo unspecified)	/	/	/	/	-3%	/
CN1CCN(C(=O)CCN2C(=O)/C(=C\c3ccc(Cl)cc3)SC2=S)CC1	-43*	-3	1	1	-4%	16
CCCCN1C(=O)/C(=C/C=C2\SCCN2C)SC1=S	-39*	-1	-1	20	7%	94*
COc1cc(S(=O)(=O)N2CCN(Cc3cccs3)CC2)ccc1NC(C)=O	-10	/	5	0	-5%	4
CCOc1ccc(NC(=O)CSc2nc(-c3ccccc3)c3cc(OCC)ccc3n2)cc1	5	2	4	0	0%	-1
O=c1[nH]c(Nc2ccccc2)cc2ccccc12	34	-1	-10	0	-3%	38*
O=C(Nc1ccc([N+](=O)[O-])cc1)c1ccc(Cn2cc([N+](=O)[O-])cn2)cc1	-13	-5	-12	1	-6%	14
Cc1oc(-c2ccc(C(=O)NCCc3ccc(Cl)cc3)cc2)nc1CSc1ccccc1	0	1	0	3	-1%	32*
CCCCCC(=O)N1c2ccccc2C(C)(c2ccccc2)CC1(C)C (stereo unspecified)	2	-1	-3	-2	-2%	3
CCN1C(=NCc2ccccc2)N[C@@H](c2ccccc2)[C@H](C(=O)OC)[C@H]1C	-4	2	-4	0	-2%	1
NS(=O)(=O)c1ccc(CCNC(=O)c2cccc3ccccc23)cc1	13	1	0	1	-1%	2
CN1CCc2cccc3c2C1Cc1ccc(O)c(O)c1-3 (stereo unspecified)	-75*	-8	-6	0	-6%	48*
COc1ccc(/C=N/NC(=O)C(C)n2nnc3ccccc32)cc1OC (stereo unspecified)	-74*	-7	1	0	-7%	0
COCCn1c(-c2ccc(Br)cc2)csc1=Nc1cccnc1	-34*	-7	-9	-1	-7%	4
O=C(NC(=S)Nc1ccc(N2CCOCC2)c(Cl)c1)c1sc2ccccc2c1Cl	-31*	8	4	0	-2%	2
COc1ccc(-c2ccc3c(N)c(C(=O)c4ccc(OC)c(OC)c4)sc3n2)cc1	-17	-3	4	15	-1%	78*
O=C(COC(=O)CNC(=O)c1ccccc1)NCCc1ccccc1	4	2	-3	0	1%	5
CCOC(=O)N1CCC(NC(=O)c2cc(COc3ccccc3SC)on2)CC1	-33*	-3	3	-1	2%	16
COc1cccc2c1Oc1ncccc1N(c1ccc(C(=O)NCc3cccc(C)c3)s1)C2	2	-3	6	0	-3%	1
CC(C)(C)n1ncc2c(=O)n(Cc3cccc(C#N)c3)cnc21	/	/	/	/	-1%	/
CCC(=O)Nc1cccc(NC(=S)NC(=O)c2cccc(C)c2)c1	-38*	1	-1	-3	2%	9
CCCCCNC(=O)CCn1c(=O)[nH]c2ccccc2c1=O	-15	-4	10	-1	-4%	0
COc1nc(C)nc2c1ccc1ccccc12	-17	-6	-1	0	3%	-1
